Holding throughout (test): NCI-60 one-dose screen, 48 h (100 = growth as untreated, 0 = no growth, -100 = all killed)
One assay deals with SR leukemia. The conditions noted are these: 10 µM unless noted.
Another assay deals with RPMI-8226 leukemia. The conditions noted are these: 10 µM.
The next assay relates to OVCAR-8 ovarian. The conditions noted are these: 10 µM unless noted.
The next assay deals with OVCAR-5 ovarian. The conditions noted are these: 10 µM unless noted.
For a further assay, the system named is OVCAR-4 ovarian. As to conditions: 10 µM unless noted.
The subject of another assay is SK-OV-3 ovarian. The conditions noted are these: 10 µM.
The next assay relates to IGROV1 ovarian. The conditions noted are these: 10 µM unless noted.
In another assay the test system is OVCAR-3 ovarian. The conditions noted are these: 10 µM unless noted.
Another assay has as its system HS 578T breast. As to conditions: 10 µM unless noted.
A further assay deals with NCI/ADR-RES ovarian. As to conditions: 10 µM unless noted.
A further assay deals with T-47D breast. As to conditions: 10 µM.
The next assay has as its system BT-549 breast. As to conditions: 10 µM unless noted.
A further assay has as its system MDA-MB-435 melanoma. The conditions noted are these: 10 µM unless noted.
In the next assay the test system is SW-620 colon. The conditions noted are these: 10 µM unless noted.
A further assay deals with HCT-116 colon. As to conditions: 10 µM unless noted.
The next assay deals with HCC-2998 colon. As to conditions: 10 µM unless noted.
In a further assay the test system is KM12 colon. As to conditions: 10 µM unless noted.
The subject of the next assay is MCF7 breast. The conditions noted are these: 10 µM unless noted.

This is part of a sample that, as a whole, favours compounds with a hit. Of some 83,000 tested, about 20% had one in any assay.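 How to read the values: 0–100, growth inhibition (40 = 60% inhibited); 0, no net growth; -100 to 0, cell death (-40 = 40% of starting cells died; -100 = all dead).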 Unmarked numbers belong to inactive results. Calls of active or inactive are those of the source. How the source made its calls: active means growth percent below 10; inactive means the rest.

In the case of `O=C1CN2CCC1C/C2=C\c1ccnc2c(Cl)cccc12` (stereo not given), the growth is -24% (active) in the assay with SR leukemia; 62.2% in the assay with RPMI-8226 leukemia; 99.4% in the assay with OVCAR-8 ovarian; 103% in the assay on OVCAR-5 ovarian; 93.6% in the assay on OVCAR-4 ovarian; 94.1% with SK-OV-3 ovarian. Further, the growth was 95.3% with IGROV1 ovarian; 123% with OVCAR-3 ovarian; 219% with HS 578T breast; 101% in the assay with NCI/ADR-RES ovarian; 93.6% in the assay with T-47D breast; 108% in the assay on BT-549 breast. Besides, the growth in the assay with MDA-MB-435 melanoma was 101%; with SW-620 colon, 101%; in the assay with HCT-116 colon, 98.5%; with HCC-2998 colon, 102%.

`O=[N+]([O-])c1ccc(O)c2ncccc12`: the growth with SR leukemia is 21.5%; in the assay on RPMI-8226 leukemia, 52.4%; in the assay with OVCAR-8 ovarian it was 25.3%; in the assay with OVCAR-5 ovarian, 89.8%; in the assay with OVCAR-4 ovarian, 33.8%; with SK-OV-3 ovarian, 75.2%. Moreover, the growth with IGROV1 ovarian was 29.1%; in the assay on OVCAR-3 ovarian, 11.1%; in the assay with HS 578T breast, 74.2%; in the assay on NCI/ADR-RES ovarian, 22.9%; in the assay with T-47D breast it was 30.4%; in the assay on BT-549 breast, 55.2%. For the same molecule, the growth is 43.8% in the assay with MDA-MB-435 melanoma; 32.6% in the assay on SW-620 colon; 17.1% in the assay with HCT-116 colon; 51.6% with HCC-2998 colon; 35.5% with KM12 colon.

Turning to `COc1cc(/C=C/c2cc(/C=C/c3ccc(O)c(OC)c3)n(-c3ccccc3)n2)ccc1O`, the growth in the assay on SR leukemia was -13.9% (active); with RPMI-8226 leukemia, -33.6% (active); with OVCAR-8 ovarian, -13.1% (active); in the assay on OVCAR-5 ovarian it was -7.74% (active); with OVCAR-4 ovarian, 4.49% (active); with SK-OV-3 ovarian, -53.1% (active). The growth is -21.2% (active) in the assay on IGROV1 ovarian; -46.9% (active) in the assay on OVCAR-3 ovarian; -13% (active) with HS 578T breast; 3.18% (active) in the assay on NCI/ADR-RES ovarian; -23.9% (active) with T-47D breast; -47.2% (active) in the assay with BT-549 breast. The growth with MDA-MB-435 melanoma was -67.3% (active); in the assay on SW-620 colon it was -22.7% (active); in the assay with HCT-116 colon it was -5.83% (active); with HCC-2998 colon, 5.82% (active); in the assay with KM12 colon, -28% (active).

In the case of `O=C1C(OCCOc2ccccc2)=C(OCCOc2ccccc2)C(=O)c2ccccc21`, the growth in the assay on SR leukemia is 60.1%; in the assay on RPMI-8226 leukemia, 78.8%; with OVCAR-8 ovarian it was 86.8%; with OVCAR-5 ovarian it was 124%; in the assay on OVCAR-4 ovarian it was 44.8%; with SK-OV-3 ovarian it was 57.9%. Besides, the growth in the assay on IGROV1 ovarian was 62.7%; with OVCAR-3 ovarian, 78.2%; in the assay with HS 578T breast, 60.3%; with NCI/ADR-RES ovarian, 68.8%; in the assay with T-47D breast, 78.2%; with BT-549 breast it was 27.4%. Besides, the growth in the assay with MDA-MB-435 melanoma was 75.8%; with SW-620 colon it was 45.1%; in the assay with MCF7 breast, 64%; with HCT-116 colon, 26%; in the assay with KM12 colon, 57.8%.

Take `COc1c(O)c2c3c(c1OC)-c1ccccc1CC3N(S(=O)(=O)c1ccc(C)cc1)CC2` (stereo not given): the growth is 9.8% (active) in the assay with SR leukemia; 90.9% with RPMI-8226 leukemia; 53.7% with OVCAR-8 ovarian; 79.2% with OVCAR-5 ovarian; 71.3% in the assay with OVCAR-4 ovarian; 48.9% in the assay with SK-OV-3 ovarian. The growth with IGROV1 ovarian is 65.6%; in the assay with OVCAR-3 ovarian it was -10.4% (active); in the assay with HS 578T breast, 63%; in the assay on NCI/ADR-RES ovarian, 40%; in the assay with T-47D breast, 62%; in the assay on MDA-MB-435 melanoma, -0.0173% (active). The growth in the assay with SW-620 colon is 30%; in the assay with MCF7 breast, 20.2%; with HCT-116 colon, 38.6%; in the assay on HCC-2998 colon, 89.6%; in the assay with KM12 colon it was 27.8%.

Regarding `CON=C1C[C@]2(C[C@@H]3C[C@@H](C/C=C(\C)C[C@@H](C)/C=C/C=C4\CO[C@@H]5[C@H](O)C(C)=C[C@@H](C(=O)O3)[C@]45O)O2)O[C@H](/C(C)=C/C(C)C)[C@H]1C`, the growth with SR leukemia is -39.5% (active); in the assay on RPMI-8226 leukemia, 43.7%; in the assay on OVCAR-8 ovarian, 66.4%; in the assay with OVCAR-5 ovarian it was 70.1%; in the assay on OVCAR-4 ovarian it was 57.2%; with SK-OV-3 ovarian, 95.2%. For the same molecule, the growth is 28.1% with IGROV1 ovarian; 1.95% (active) with OVCAR-3 ovarian; 60.2% in the assay on HS 578T breast; 64.8% in the assay on NCI/ADR-RES ovarian; 29.7% in the assay on T-47D breast; 43.7% in the assay on MDA-MB-435 melanoma. The growth with SW-620 colon was 34.5%; in the assay on MCF7 breast, 42%; in the assay with HCT-116 colon, 17.8%; in the assay with HCC-2998 colon, 48.7%.

As to `O=C(Nc1ccccc1)Oc1cccc2cccnc12`, the growth is 48.2% in the assay on SR leukemia; 76.2% with RPMI-8226 leukemia; 74.4% in the assay with OVCAR-8 ovarian; 92.9% in the assay on OVCAR-5 ovarian; 76.8% in the assay with OVCAR-4 ovarian; 112% in the assay on SK-OV-3 ovarian. For the same molecule, the growth in the assay on IGROV1 ovarian was 20.4%; in the assay with OVCAR-3 ovarian it was -19.4% (active); with HS 578T breast, 116%; in the assay with NCI/ADR-RES ovarian it was 78.5%; in the assay on T-47D breast, 31.5%; in the assay with BT-549 breast, 102%. Besides, the growth is 97% in the assay on MDA-MB-435 melanoma, 48.2% in the assay on SW-620 colon, 1.27% (active) in the assay on HCT-116 colon and 108% with KM12 colon.

With `COc1cc2nc(N3CCC[C@H](NC4=CC(=O)c5ccccc5C4=O)C3)nc(N)c2cc1OC`, the growth was -20.1% (active) in the assay with SR leukemia; -50.1% (active) in the assay on RPMI-8226 leukemia; -57.2% (active) in the assay with OVCAR-8 ovarian; 125% in the assay on OVCAR-5 ovarian; -88% (active) in the assay with OVCAR-4 ovarian; 116% in the assay on SK-OV-3 ovarian. The growth was -81.6% (active) in the assay with IGROV1 ovarian; -57.7% (active) in the assay with OVCAR-3 ovarian; -49.1% (active) in the assay with HS 578T breast; 29.4% with NCI/ADR-RES ovarian; -56.2% (active) with T-47D breast; -96.1% (active) in the assay on MDA-MB-435 melanoma. Moreover, the growth was -45.1% (active) in the assay on SW-620 colon; -77.3% (active) with MCF7 breast; -85.3% (active) with HCT-116 colon; 92.9% in the assay with HCC-2998 colon; -39.2% (active) with KM12 colon.

`Cc1ccc2nc(NC(=O)CSC(=S)N3CCN(Cc4ccccc4)CC3)sc2c1`: the growth was 11.1% in the assay on SR leukemia; 8.2% (active) with RPMI-8226 leukemia; 0.825% (active) in the assay with OVCAR-8 ovarian; -36.3% (active) in the assay with OVCAR-5 ovarian; 12.6% in the assay on OVCAR-4 ovarian; -44.7% (active) with SK-OV-3 ovarian. The growth in the assay with IGROV1 ovarian is -39.8% (active); with OVCAR-3 ovarian, -90.4% (active); with HS 578T breast, -0.695% (active); in the assay with NCI/ADR-RES ovarian it was 22.6%; in the assay on T-47D breast it was -32.5% (active); in the assay on BT-549 breast, -55.4% (active). The growth was -38.5% (active) in the assay with MDA-MB-435 melanoma; -84.7% (active) with SW-620 colon; -71.2% (active) in the assay on MCF7 breast; -54.9% (active) in the assay on HCT-116 colon; -92.7% (active) with KM12 colon.

Source of the values: PubChem BioAssay (NCI).
